# The whole screen tested about 1,800 compounds, of which about 710 (39%) were called active. Roughly 28% stayed inconclusive and do not appear here.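 The calls were made as follows: active = luciferase signal rise whose fitted curve crosses a set activity limit at or below the top valid tested dose; inconclusive = flat fit with 30 to 70% rise, or poor fit; inactive = signal falling, flat within 30%, or crossing above top dose.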 These entries were drawn from the full list. Where a call stands in place of a potency, no number is given. Potency and affinity values are given separately.
# Experiment: reporter signal increase, D54 LucT cells – cell-based, luminescence, cherry pick, counter-screen for N-linked glycosylation inhibitor project, dose response (AID 624404)
# Details: D54 LucT luciferase reporter counterscreen, 24 h; series mostly up to 19.5 µM
row,Structure (SMILES),outcome
1,CCOc1ccccc1C1CC(=O)Nc2cc3c(cc21)OCO3 (configuration not stated),inactive
2,Cc1ccc(C)c(N2CCN(c3cnn(-c4nc5ccccc5s4)c(=O)c3Cl)CC2)c1,inactive
3,CC(C)(C)c1ccc(C(=O)O/N=C(\N)Cc2cccs2)cc1,inactive
4,O=C(CCl)Nc1cn(-c2ccccc2)nc1-c1ccc(F)cc1,inactive
5,CC1=CC(C)[C@H](/C=N/n2c(=O)[nH]c3c([nH]c4ccc(Br)cc43)c2=O)C(C)C1 (some centres not stated),inactive
6,COc1ccc(-c2nn(C)c(=O)c3ccccc23)cc1NS(C)(=O)=O,inactive
7,CC=Cc1cc2c(c(=O)o1)C(=O)C(O)C(C)O2 (configuration not stated),inactive
8,Cc1noc(C)c1COc1ccc(C(=O)NNC(=O)c2ccccc2F)cc1,inactive
9,Cc1ccc(OCCOC(=O)c2c(-c3ccccc3)noc2C)cc1,inactive
10,N#CCC(CNc1ncc(C(F)(F)F)cc1Cl)OC(=O)c1ccc(Cl)cc1Cl (configuration not stated),inactive
11,C/C(=N/NC(=O)c1cccs1)c1ccc(NC(=O)COc2ccc(Cl)cc2Cl)cc1,inactive
12,CCOc1ccc(Br)cc1C1=NN(C(C)=O)C(c2ccc([N+](=O)[O-])s2)O1 (configuration not stated),inactive
13,O=C(Nc1cccc(F)c1)c1cc(S(=O)(=O)N2CCOCC2)ccc1N1CCCC1,inactive
14,COc1ccc(S(=O)(=O)Nc2cc3c(cc2C(C)=O)OCO3)cc1,inactive
15,CN(C)S(=O)(=O)c1ccc(N2CCCC2)c(C(=O)Nc2cccc(F)c2)c1,inactive
16,CN(C)S(=O)(=O)c1ccc(N2CCCC2)c(C(=O)Nc2ccccc2)c1,inactive
17,CC1=C(n2ccnc2)CCC1=O,inactive
18,O=C1CC(c2ccccc2F)c2cc3c(cc2N1)CCC3 (configuration not stated),inactive
19,CC(C)(C)c1nnc2sc(SCC(=O)c3ccc4c(c3)OCCO4)nn2c1=O,inactive
20,CN(C)CCc1cc2c(c3c1ccc1ccccc13)OCO2,inactive
21,COc1ccccc1C1CC(=O)Nc2cc3c(cc21)OCCO3 (configuration not stated),inactive
22,COC(=O)c1sc(N)c(C(=O)OC)c1COC(=O)c1c(C)noc1C,inactive
23,Cc1[nH]c2ccc(C(=O)OC(C)C(=O)NCc3ccccc3)cc2c1C (configuration not stated),inactive

row,Structure (SMILES),outcome
1,COc1cccc(-c2nc(N3CCN(C)CC3)c3ccccc3n2)c1O,inactive
2,O=C(CNc1cccc2ccccc12)N/N=C/C(Br)=C/c1ccccc1,inactive
3,O=C(N/N=C/C(Br)=C/c1ccccc1)c1cc(-c2ccco2)[nH]n1,inactive
4,Cc1nc2c3cc(F)ccc3n(Cc3ccc(F)cc3)c2s1,inactive
5,CCCn1nc(C(=O)N2CC(=O)Nc3ccccc32)c2ccccc2c1=O,inactive
6,CCOc1ccc2nc(NCCNC(=O)Nc3cccc(C)c3)c(C#N)cc2c1,inactive
7,COc1ccc2nc(SCC(=O)NC3CCCC3)c(C)cc2c1,inactive
8,OCCNc1c2ccccc2nc2ccccc12,inactive
9,Cc1cc(/C=C2\Sc3ccccc3N2C)cc(C)[n+]1CC1CCCO1 (configuration not stated),inactive
10,O=C(/C=C/c1cccnc1)c1ccc(F)c(F)c1,inactive
11,CC[C@H](C)[C@H](NC(=O)c1ccc(Cl)cc1)C(=O)OCC(=O)c1ccc2c(c1)NC(=O)CO2,inactive
12,CC(C)CC(NC(=O)c1ccc(Cl)cc1)C(=O)OCC(=O)c1ccc2c(c1)NC(=O)CO2 (configuration not stated),inactive
13,COc1ccc(C(=O)C=Cc2ccc(OCc3ccccc3)c(OC)c2)cc1OC,inactive
14,C=CCn1cccc(/C=C/C(=O)c2ccc(C(C)(C)C)cc2)c1=S,inactive
15,CNc1ccc(Br)cc(C(=O)/C=C/c2ccc(Cl)cc2Cl)c1=O,inactive
16,Cc1ccc(-c2nn(-c3ccccc3)cc2NC(=O)CCl)cc1,inactive
17,Cc1ccc(C(=O)CSc2nn3c(=O)c(C(C)(C)C)nnc3s2)cc1,inactive
18,COc1ccccc1-c1cc(NC=O)c2ncc(-c3cccc(C(C)=O)c3)n2c1,inactive
19,CN(C)C(=O)c1cccc(-c2cnc3c(NC=O)cc(-c4ccccc4Cl)cn23)c1,inactive
20,COc1ccc(F)cc1-c1cc(NC(C)=O)c2ncc(-c3cc(OC)c(OC)c(OC)c3)n2c1,inactive
21,Nc1ccc(-c2cc(NC=O)c3ncc(-c4cccc(C(F)(F)F)c4)n3c2)cn1,inactive
22,CCOc1cc(S(=O)(=O)NCc2ccc(OC)cc2)c(OCC)cc1-n1cnnn1,inactive
23,Oc1ccc(N=Nc2ccccc2)o1,inactive

row,Structure (SMILES),outcome
1,O=C(Nc1cccc(C(F)(F)F)c1)c1sc(Cl)nc1C(F)(F)F,inactive
2,CC(C)c1ccc(NC(=O)[C@@H](NC(=O)N2CC(=O)Nc3ccccc32)C(C)C)cc1,inactive
3,O=C(CNC(=O)N1CC(=O)Nc2ccccc21)NCCCc1ccccc1,inactive
4,Cn1ncc2c(O/N=C(\N)c3ccc(C(F)(F)F)cc3)ncnc21,inactive
5,CC(/C=N/NC(=O)c1cc(-c2ccc(C)s2)[nH]n1)=C\c1ccccc1,inactive
6,CN(C)CCCN1C(=O)c2cccc3cccc(c23)C1=O,inactive
7,Cc1cc(NC(=O)COC(=O)c2ccc(S(=O)(=O)N3CCCc4ccccc43)cc2)no1,inactive
8,CCOc1ccccc1C1CC(=O)Nc2cc3c(cc21)OCCO3 (configuration not stated),inactive
9,CCOC(=O)Cc1csc(/N=C/c2c(O)n(-c3ccc(C)c(C)c3)c(=O)c3ccccc23)n1,inactive
10,Cc1cc(O)c(NC(=O)c2cc([N+](=O)[O-])ccc2Cl)cc1C,inactive
11,CC(=O)Nc1sc(C)c(C)c1C(=O)OCC(=O)N(CC(C)C)c1c(N)n(Cc2ccccc2)c(=O)[nH]c1=O,inactive
12,CC(=O)Nc1sc(C)c(C)c1C(=O)OCC(=O)Nc1cccc(C)c1,inactive
13,O=C1c2cccc3cccc(c23)C(=O)N1CC1CCN(CC(O)COCc2ccc3c(c2)OCO3)CC1 (configuration not stated),inactive
14,CN(C)c1ccc(C(C[N+](=O)[O-])c2c(N)n(C)c(=O)n(C)c2=O)c(F)c1C#N (configuration not stated),inactive
15,Cc1ccc(-c2cnc(C3CC3)o2)cc1S(=O)(=O)Nc1ccccc1,inactive
16,CCNc1ccc(Br)cc(C(=O)/C=C/c2ccc(Cl)cc2)c1=O,inactive
17,COc1ccc(Oc2ccc(/C=C/C(=O)c3cccc(OC)c3)cc2[N+](=O)[O-])cc1,inactive
18,Cc1[nH]nc2c1C(c1cccc(O)c1)C1=C(CC(C)(C)CC1=O)N2 (configuration not stated),inactive
19,Cc1cc(NC(=O)CSc2nc(-c3ccco3)cc(C(F)(F)F)n2)no1,inactive
20,O=C(NCCc1ccc(F)cc1)c1coc(=O)c(Br)c1,inactive
21,COc1ccc(CCn2c(=N)c(C(=O)NCc3ccco3)cc3c(=O)n4ccccc4nc32)cc1OC,inactive
